Measurements reported in PubChem BioAssay AID2620 (National Center for Advancing Translational Sciences (NCATS), 2010).
Inconclusive results are not listed. Calls of active or inactive are those of the source. Calls come from the whole dose curve; as a rule, active = well fitted curve in the direction sought with a large enough effect; inconclusive = small, poorly fitted or top-dose-only effect, or another doubt; inactive = no such curve, though single readings can be large or run the other way.

The compounds below were run against Pyruvate kinase PKM (Homo sapiens) (UniProt P14618) (assay: Secondary LDH Assay for Activators of Human Pyruvate Kinase M1 Isoform: for Probe SAR). Conditions: purified hPK-M1, LDH-coupled NADH fluorescence kinetic; series mostly up to 58.2 µM.
Chain of Pyruvate kinase PKM (Homo sapiens) (P14618 whole entry, looked up, canonical isoform): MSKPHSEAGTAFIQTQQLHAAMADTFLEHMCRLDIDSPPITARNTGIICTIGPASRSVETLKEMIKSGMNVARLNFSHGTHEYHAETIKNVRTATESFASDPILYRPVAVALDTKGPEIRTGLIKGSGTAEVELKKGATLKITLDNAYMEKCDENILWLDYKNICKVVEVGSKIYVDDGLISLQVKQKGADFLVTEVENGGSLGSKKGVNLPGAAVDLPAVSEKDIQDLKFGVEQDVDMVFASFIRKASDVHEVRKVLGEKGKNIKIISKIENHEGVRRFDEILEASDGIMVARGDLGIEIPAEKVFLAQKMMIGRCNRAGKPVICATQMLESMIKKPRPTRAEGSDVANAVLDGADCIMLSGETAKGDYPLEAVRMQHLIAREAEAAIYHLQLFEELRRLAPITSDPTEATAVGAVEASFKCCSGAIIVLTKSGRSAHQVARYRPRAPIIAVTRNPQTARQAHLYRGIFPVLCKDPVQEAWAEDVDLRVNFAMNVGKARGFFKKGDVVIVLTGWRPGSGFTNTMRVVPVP
Description: NIH Chemical Genomics Center [NCGC]
Matthew G. Vander Heiden, M.D., Ph.D. [Harvard Medical School, 77 Avenue Louis Pasteur, Boston, MA 02115]
Human pyruvate kinase […] (hPK-M1)enzyme was supplied as a highly purified (>95% pure) preparation from Harvard Medical School and a secondary assay was used to evaluate compounds. This assay couples the formation of pyruvate from […] using lactate dehydrogenase (LDH) and NADH. The depletion of NADH is followed in a fluorescent-based kinetic assay that follows the formation of pyruvate to lactate, as catalyzed LDH. Pyruvate kinase substrates, PEP and ADP, were present in the assay at 0.1 mM and 4 mM respectively. In this kinetic assay initial rates were determined by following the fluorescence of NADH depletion.
NCGC Assay Protocol Summary:
Three uL of substrate mix (final concentration, 50 mM Tris-Cl pH 8.0, 200 mM KCl, 15 mM MgCl2, 0.1 mM PEP, 4.0 mM ADP, and 0.2 mM NADH) was dispensed into black-solid 1536 well plates. 23 nL of compounds were delivered by a pin tool and 1 uL of enzyme mix (final concentrations, 10 nM hPK-M1 and 1 uM of LDH) was added. Plates were immediately placed in ViewLux (Perkin Elmer) and NADH fluorescence was determined at 30 second exposure intervals for between 3 and 6 minutes. Data were normalized to the uninhibited controls.

outcome, inactive:
COc1cc(N2C(=O)c3ccccc3C2=O)c2ncccc2c1, Cc1ccccc1NS(=O)(=O)c1ccc2c(c1)CCC(=O)N2, O=C1CCc2cc(S(=O)(=O)Nc3cccc(Oc4ccccc4)c3)ccc2N1, Cc1ccc(NS(=O)(=O)c2ccc3ccccc3c2)cc1C, O=C1CCc2cc(S(=O)(=O)Nc3ccc4ccccc4c3)ccc2N1, COc1ccc(NS(=O)(=O)c2ccc3c(c2)CCC(=O)N3)cc1, Cc1c(Cl)cccc1NS(=O)(=O)c1cc2c(cc1F)NC(=O)CC2, O=C1c2ccccc2C(=O)N1Cc1ccccn1, O=S1(=O)N=C(Oc2cccc(Cl)c2)c2ccccc21, Cc1ccc(NS(=O)(=O)c2cc3c(cc2F)NC(=O)CC3)cc1C, CC(=O)N1CCc2cc(S(=O)(=O)Nc3ccc(C)c(C)c3)ccc21, CC(=O)Nc1cccc(S(=O)(=O)Nc2ccc(C)c(C)c2)c1, CNc1cccc(S(=O)(=O)N2CCCN(S(=O)(=O)c3ccc4c(c3)OCCO4)CC2)c1, Cc1ccc(NS(=O)(=O)c2ccc3c(c2)CC(=O)N3)cc1C, Cc1nc(-c2ccc(S(=O)(=O)Nc3ccc(C)c(C)c3)s2)cs1, Cc1ccc(NS(=O)(=O)c2cc3c(cc2F)NC(=O)CC3)cc1Cl, O=C1c2ccccc2C(=O)N1c1cnc2ccccc2c1, O=C1c2ccccc2C(=O)N1c1ccccc1O, N#Cc1ccc(NS(=O)(=O)c2ccc3c(c2)CCC(=O)N3)cc1, Cc1cc2c(s1)c1cnn(Cc3ccccc3F)c(=O)c1n2C, O=C1c2ccccc2C(=O)N1c1ccc2ncccc2c1, COc1ccc(-c2nc3cccc(C)n3c2Nc2ccc(C)cc2)cc1, Cc1ccc(NS(=O)(=O)c2ccc(Cl)cc2)cc1C, CN=c1nc(-c2ccccc2)n(-c2ccccc2)s1, Cc1cc(C)n2c(Nc3ccccc3)c(-c3ccc(C)o3)nc2n1, Cc1ccc(NS(=O)(=O)c2ccc3c(c2)CCC(=O)N3)cc1C, Cc1ccc(NC(=O)c2ccc3c(c2)CCC(=O)N3)cc1C, O=C1CCc2cc(S(=O)(=O)Nc3cccc(F)c3)ccc2N1, CNc1cc2c(cc1S(=O)(=O)Nc1ccc(C)c(C)c1)CCC(=O)N2, COc1cccc(N2C(=O)c3ccccc3C2=O)n1, Cc1ccc(NS(=O)(=O)c2ccc3c(c2)CC(=O)N3C)cc1C, O=C1c2ccccc2C(=O)N1c1nccs1, Cc1ccc(Nc2c(-c3ccc(C)o3)nc3cccc(C)n23)cc1, O=C1CCc2cc(S(=O)(=O)Nc3ccccc3-c3ccccc3)ccc2N1, CC(=O)Nc1ccc(S(=O)(=O)Nc2ccc(C)c(C)c2)cc1, Cc1ccc2nc(-c3cccs3)c(Nc3ccccc3)n2c1, O=C1CCc2cc(S(=O)(=O)Nc3ccccn3)ccc2N1, O=C1CCc2cc(S(=O)(=O)Nc3ccc(Cl)c(Cl)c3)ccc2N1, COc1cccc(OC2=NS(=O)(=O)c3ccccc32)c1, Cc1ccc(NS(=O)(=O)c2cc3c(cc2N2CCC2)NC(=O)CC3)cc1C
